Measurements as given in ChEMBL document CHEMBL3988442, “University of Dundee, Small-Polar-MMV Screening Library” (2021).
The whole screen tested about 48,000 compounds, of which about 13,000 (27%) showed an effect of 50% or more. The list shows a part of the results.

Test system: Wolbachia pipientis
Assay: Anti-Wolbachia Cell-Based Screen
Format: functional
Parameters: scale not given: in the data most compounds retested in dose-response had high values
Details: 5 µM

Row | SMILES | Percent Effect
1 | CCC(=O)c1ccc(OCC(=O)NCC2CC(CC)=NO2)cc1 (stereo unspecified) | 0.5795%
2 | CN(C)CCNC(=O)Nc1cccc(C[S+]([O-])Cc2ccccc2)c1 (stereo unspecified) | -3.662%
3 | CC(CO)N(C)C(=O)c1cn(-c2ccc(Br)cc2)cn1 (stereo unspecified) | -3.083%
4 | Cl.Cl.Cl.OC(CN1CCN(Cc2cccnc2)CC1)c1cccs1 (stereo unspecified) | -1.04%
5 | O=C(C[C@@H]1COC[C@H]2CN(CC3CCOCC3)C[C@@H]12)N1CCCCO1.O=C(O)C(F)(F)F | -14.45%
6 | COc1cc(N2CC[C@@H]3O[C@@H](c4ccnc(C)n4)C[C@H]3C2)ncn1 | -12.7%
7 | CC(=O)NCC(=O)N1CCOCC(Cc2ccc3c(ccn3C)c2)C1 (stereo unspecified) | 143.9%
8 | CC(C)c1cc(COCCC(=O)O)no1 | 121.8%
9 | O=C1CO[C@H]2CN(Cc3c[nH]c4ccccc34)C[C@H]2N1 | 5.983%
10 | Cc1nccn1-c1ccc(CNC(=O)c2ccc(O)nc2)cn1 | -3.999%
11 | CC(=O)Nc1nc(C(=O)NCCOc2cccc(C)c2)cs1 | 7.237%
12 | Cc1c(C)n(-c2ccccn2)c2nc3c(c(N)c12)CCCC3 | 16.56%
13 | CC(C)CC(C(=O)N1CCCSCC1)N1CCCCC1=O (stereo unspecified) | -10.63%
14 | CCOC1CCN(C(=O)NCCc2ccn(-c3ccccc3)n2)CC1 | 152.6%
15 | COC[C@@]12CCC[C@@H]1CN(C(=O)Cc1ccccn1)C2.O=C(O)C(F)(F)F | 87.04%
16 | CNc1cc(CNC(=O)c2ccncc2)nc(-c2ccncc2)n1 | 109.4%
17 | Cc1c(NC(=O)CN2CCC(Oc3cnccn3)CC2)cnn1C | 146%
18 | COc1ccc(OCc2nc3cc4c(cc3c(=O)o2)OCCCO4)cc1 | -25.33%
19 | O=C(Cn1nc2c(cc1=O)CCCC2)N[C@@H](C(=O)O)c1ccccc1 | 11.26%
20 | Cc1n[nH]c(C)c1CNC(=O)NC1CCCCC1 | -5.785%
21 | CC(C)CN1CCN(Cc2nc3ccccc3[nH]2)[C@H]2CS(=O)(=O)C[C@H]21 | -2.653%
22 | COc1ccc(-c2nc(CCNc3nnc(C)c(C)c3C#N)co2)cc1 | 14.52%
23 | Cn1cc(C#N)cc1C(=O)Nc1ccc(CN2CCOCC2)cn1 | -7.398%
24 | CSc1[nH]nc(NC(=O)c2cccnc2)c1C#N | 127.6%
25 | O=S(=O)(Nc1cnn(C2CCOCC2)c1)c1ccc(F)c(F)c1 | -11.58%
26 | Cc1ccc(-c2cc(N)c(=O)n(CC(=O)NC3CCCCC3)n2)s1 | -5.352%

Row | SMILES | Percent Effect
27 | COCCS(=O)(=O)NC(C)c1ccc(-n2nc(C)cc2C)cc1 (stereo unspecified) | -14.21%
28 | O=C1CC(NS(=O)(=O)c2ccc3ccccc3c2)CN1 (stereo unspecified) | 96.97%
29 | CC(C)c1cc(C(=O)NCc2nc(-c3ccc(F)cc3)n[nH]2)n[nH]1 | 8.194%
30 | CN1CC(C(=O)NCCc2ccn(-c3ccc(F)cc3)n2)CC1=O (stereo unspecified) | -45.08%
31 | COc1cccc(OCC2CCCN(C(=O)c3cc(C)n[nH]3)C2)c1 (stereo unspecified) | -67.83%
32 | c1ccc(-c2nnc3sc(CCN4CCCCCC4)nn23)cc1 | 117.6%
33 | COC1COC2(CCN(S(=O)(=O)c3ccc(F)cc3)CC2)C1 (stereo unspecified) | -4.083%
34 | Cc1nc(C2CCCN(S(C)(=O)=O)C2)sc1Br (stereo unspecified) | 114.6%
35 | Cc1noc(NCc2ccc(F)cc2F)n1 | 23.53%
36 | CN(C)C(=O)N1CCc2onc(C(=O)Nc3cccnc3)c2C1.O=C(O)C(F)(F)F | -32.01%
37 | COc1ccccc1CNC(=O)C[S+]([O-])Cc1cc(C)on1 (stereo unspecified) | 100.1%
38 | O=S(=O)(NC1CC1)c1cccc(Br)c1 | -14.81%
39 | COC(=O)C1CCN(C(=O)Nc2cc(-n3cccc3)ccc2F)CC1 | -12.66%
40 | Cc1ccn(CCC(=O)N2CCOC(c3nc(-c4cccs4)no3)C2)n1 (stereo unspecified) | -6.468%
41 | O=C(O)C(F)(F)F.O=C(c1cnoc1)N1CCC[C@]2(C[C@H](Oc3ncccc3F)CO2)C1 | -8.736%
42 | O=C(O)[C@@H]1CN(Cc2c[nH]c(CC3CCCC3)n2)C[C@H]1c1ccccn1 | -9.177%
43 | CCc1ncc(C(=O)N2CC(Oc3ccccc3Cl)C2)cn1 | 4.007%
44 | COc1cc(NC(=O)NC2CCOCC2)ccc1N1CCOC1=O | -14.6%
45 | CS(=O)(=O)N1CCc2[nH]cnc2C12CCN(C(=O)c1ccccc1)CC2 | -3.54%
46 | CN(C)CCn1ccnc1C1CCCN(c2nccc3ccccc23)C1 (stereo unspecified) | -1.132%
47 | Cc1ccc(CN2CC(O)CN(C(=O)OCC(C)C)CC2=O)cc1 (stereo unspecified) | 102.7%
48 | Cc1cc(C(=O)N2CCC3(CC2)CN(CCN(C)C)C(=O)O3)nc(C)n1 | -4.106%
49 | O=c1[nH]nc(CNc2ncc(Cl)cn2)[nH]1 | -6.867%
50 | CCN(Cc1csc(C)n1)c1cccc(CO)c1 | 19.84%
51 | Cc1cc2ncc(C(C)NCc3cccnc3)c(C)n2n1 (stereo unspecified) | 0.9631%
